Measured values reported in PubChem BioAssay (NCATS).
A number with no mark means an inactive call. Results filed as inconclusive are left out. Calls of active or inactive are those of the source. Unless noted, calls follow the shape of the dose curve; as a rule, active = well fitted curve in either direction with a large enough effect (not every such curve was filed as active); inconclusive = small, poorly fitted or top-dose-only effect, or another doubt; inactive = flat fitted curve, though single readings scatter.

Assays:
[1] = target: Lysosomal acid glucosylceramidase (Homo sapiens) (UniProt P04062); experiment: Glucocerebrosidase-p2 (AID 348; in the data active = potency below about 10 µM; also: potency is read from the fitted curve at half-maximal effect); conditions: purified GBA, blue fluorogenic substrate, 40 min
Sequence of Lysosomal acid glucosylceramidase (Homo sapiens) (P04062 whole entry, looked up): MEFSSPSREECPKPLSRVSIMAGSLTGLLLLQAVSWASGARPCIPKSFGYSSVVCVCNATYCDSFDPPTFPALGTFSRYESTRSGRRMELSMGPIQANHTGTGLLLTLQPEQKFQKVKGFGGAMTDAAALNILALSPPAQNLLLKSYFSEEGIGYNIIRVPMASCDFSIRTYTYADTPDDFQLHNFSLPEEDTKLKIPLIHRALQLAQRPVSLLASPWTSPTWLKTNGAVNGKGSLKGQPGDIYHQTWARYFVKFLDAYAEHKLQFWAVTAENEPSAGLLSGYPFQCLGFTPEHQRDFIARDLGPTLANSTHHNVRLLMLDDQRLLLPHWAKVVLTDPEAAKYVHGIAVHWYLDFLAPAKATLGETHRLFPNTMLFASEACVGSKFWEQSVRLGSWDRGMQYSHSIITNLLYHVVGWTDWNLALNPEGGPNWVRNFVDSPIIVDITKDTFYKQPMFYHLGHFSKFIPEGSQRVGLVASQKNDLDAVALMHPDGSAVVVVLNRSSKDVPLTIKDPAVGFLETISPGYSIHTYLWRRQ
In short: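 Normal human glucocerebrosidase (0.2 nM) with blue fluorogenic substrate (80 uM final) in citrate/phosphate pH 5.9 with 10mM sodium taurocholate, 0.01% tween-20; 40 min RT, NaOH/glycine stop; fluorescence Ex 365/Em 440; AC50 from a titration from 0.6 nM upwards.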

[2] = AP1 Signaling Pathway (AID 357); conditions: ME-180 AP-1-bla reporter, EGF-induced, beta-lactamase ratio, 5 h; at 7.69 µM (top of the series) unless noted;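 also: ME-180 reporter cells stimulated with EGF at its EC50 level; % is scaled to controls: 0 for no effect and ±100 for the full control effect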
In short: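 AP-1-bla ME-180 cells, Opti-MEM + 0.5% dialyzed FBS, plated overnight 37 °C. Cpd titration + EC50 EGF, 5 h 37 °C. CCF4 2.5 h RT; ex 405, em 460/530 ratio → %activity, AC50.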

[3] = target: Cytochrome P450 1A2 (Homo sapiens) (UniProt P05177); experiment: p450-cyp1a2 (AID 410; calls by dose curve; also: potency is read from the fitted curve at half-maximal effect;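 as to activity change, negative = inhibition: -100% = full effect of reference inhibitor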); conditions: recombinant CYP1A2, luciferin-ME demethylation, luminescence; series mostly up to 11.4 µM
Sequence of Cytochrome P450 1A2 (Homo sapiens) (P05177 whole entry, looked up): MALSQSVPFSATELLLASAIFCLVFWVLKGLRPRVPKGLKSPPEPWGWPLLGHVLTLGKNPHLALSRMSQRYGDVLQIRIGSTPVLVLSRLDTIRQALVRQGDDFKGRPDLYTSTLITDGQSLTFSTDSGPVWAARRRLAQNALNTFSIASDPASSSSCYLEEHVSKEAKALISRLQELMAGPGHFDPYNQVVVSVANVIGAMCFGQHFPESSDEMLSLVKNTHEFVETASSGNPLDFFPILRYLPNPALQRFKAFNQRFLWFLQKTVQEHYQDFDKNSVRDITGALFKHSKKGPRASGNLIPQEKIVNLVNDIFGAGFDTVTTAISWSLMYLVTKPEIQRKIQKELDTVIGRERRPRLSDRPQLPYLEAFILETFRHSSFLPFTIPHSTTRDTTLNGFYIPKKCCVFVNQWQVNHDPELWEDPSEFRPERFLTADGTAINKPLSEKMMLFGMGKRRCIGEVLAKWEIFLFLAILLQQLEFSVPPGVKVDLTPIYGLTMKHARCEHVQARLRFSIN
In short: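 Read-out is luminescence from luciferin produced by CYP1A2 demethylation of Luciferin-ME (100uM, at Km). Detection reagent stopped the 60 min NADPH-dependent reaction; signals were normalized to 57 uM furafylline.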

[4] = NFAT Signaling Pathway (AID 444); conditions: Jurkat NFAT-bla M1, carbachol, beta-lactamase ratio, 5 h; at 7.69 µM (top of the series) unless noted;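 also: carbachol stimulus at about its EC50 of 1 µM final; % is scaled to controls: 0 for no effect and ±100 for the full control effect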
In short: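 Jurkat cells carrying an NFAT-driven β-lactamase reporter and co-transfected muscarinic M1 receptor were treated with compound plus carbachol (1 uM final, an EC50 level) for 5 h at 37 °C. CCF4 loading followed for 1 h at RT; 460/530 nm ratio gave %activity.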

[5] = Stat Signaling Pathway (AID 446); conditions: ME-180 SIE beta-lactamase reporter, IL-6 stimulated, 5 h; at 7.69 µM (top of the series) unless noted;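 also: ME-180 cervical cancer cells given 40 pM IL-6 alongside compound; SIE-controlled beta-lactamase reporter measured as 460/530 nm FRET emission ratio; % is scaled to controls: 0 for no effect and ±100 for the full control effect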
In short: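 Emission at 460 and 530 nm (excitation 405 nm) reports SIE-controlled beta-lactamase in ME-180 cells. Cells received compound with 40 pM IL-6 for 5 hrs at 37 C; data scaled between 300 pM IL-6 and 125 nM JAK-inhibitor controls.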

[6] = target: Glucocorticoid receptor (Homo sapiens) (UniProt P04150); experiment: GR-GFP Redistribution (AID 450;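 active = compounds whose dose series gives a full or clear partial fitted curve of increased nuclear translocation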; also: potency is read from the fitted curve at half-maximal effect); conditions: U2OS GR-GFP nuclear translocation, laser cytometry, 2 h
Sequence of Glucocorticoid receptor (Homo sapiens) (P04150 whole entry, looked up, the tested form may be a part): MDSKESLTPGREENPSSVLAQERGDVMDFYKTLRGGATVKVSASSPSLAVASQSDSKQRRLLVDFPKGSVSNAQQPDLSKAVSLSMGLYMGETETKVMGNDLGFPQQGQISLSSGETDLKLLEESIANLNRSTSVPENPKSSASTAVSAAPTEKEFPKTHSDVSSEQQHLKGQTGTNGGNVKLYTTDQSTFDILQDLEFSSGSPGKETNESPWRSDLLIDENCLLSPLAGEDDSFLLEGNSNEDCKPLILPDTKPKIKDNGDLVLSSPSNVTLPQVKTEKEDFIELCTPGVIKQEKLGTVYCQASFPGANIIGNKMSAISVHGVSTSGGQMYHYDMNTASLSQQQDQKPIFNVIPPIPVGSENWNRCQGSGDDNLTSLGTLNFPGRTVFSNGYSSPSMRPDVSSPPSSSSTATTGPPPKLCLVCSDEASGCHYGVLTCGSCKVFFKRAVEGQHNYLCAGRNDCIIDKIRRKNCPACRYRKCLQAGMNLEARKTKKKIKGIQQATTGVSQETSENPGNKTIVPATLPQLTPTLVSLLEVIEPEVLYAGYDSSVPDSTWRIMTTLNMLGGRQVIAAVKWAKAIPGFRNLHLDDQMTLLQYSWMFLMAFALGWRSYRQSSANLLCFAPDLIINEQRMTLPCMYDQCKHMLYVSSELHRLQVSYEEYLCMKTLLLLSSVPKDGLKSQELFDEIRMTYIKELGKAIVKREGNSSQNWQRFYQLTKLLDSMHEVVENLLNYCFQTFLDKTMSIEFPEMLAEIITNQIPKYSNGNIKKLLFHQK

[7] = target: Glucocorticoid receptor (Homo sapiens) (UniProt P04150); experiment: GR-EFC Redistribution (AID 451; calls by dose curve; also: potency is read from the fitted curve at half-maximal effect); conditions: CHO-K1 GR-EFC translocation, beta-gal luminescence, 2 h
In short: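 CHO-K1 cells stably expressing nuclear-localized β-gal enzyme acceptor and GR fused C-terminally to the enzyme donor fragment; ligand-driven nuclear translocation restores β-gal by complementation. Compounds titrated up to 46 uM final, 2 h at 37 °C; luminescence read.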

[8] = target: Mitogen-activated protein kinase 10 (Mus musculus) (UniProt Q61831); experiment: JNK3 AlphaScreen Assay (AID 530); conditions: JNK3 lysate, c-Jun phosphorylation; series mostly up to 11.4 µM;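 also: kinase came from lysate of stimulated human HepG2 cells; signal reports phosphorylation of biotinylated GST-cJun 1-79 at Ser73 with 10 µM ATP; % is scaled to controls: 0 for no effect and ±100 for the full control effect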
In short: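 Biotinylated GST-cJun(1-79) served as substrate for JNK3 in HepG2 lysates stimulated with IL-1beta and TNF-alpha. ATP was 10 uM final, pH 7.6. Ser73 phosphorylation was quantified by AlphaScreen (680 nm excitation).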

[9] = target: 3',5'-cyclic-AMP phosphodiesterase 4B (Homo sapiens) (UniProt Q07343); experiment: qHTS Assay for Inhibitors of PDE-IV (AID 607; active = well fitted activation curve with a large enough effect in the main read-out, with a control signal flat, not every such curve was filed as active; also: % of control where 0% means no effect); conditions: HEK293 ACTOne CNG channel cells, membrane potential fluorescence; series mostly up to 22.9 µM
Sequence of 3',5'-cyclic-AMP phosphodiesterase 4B (Homo sapiens) (Q07343 whole entry, looked up): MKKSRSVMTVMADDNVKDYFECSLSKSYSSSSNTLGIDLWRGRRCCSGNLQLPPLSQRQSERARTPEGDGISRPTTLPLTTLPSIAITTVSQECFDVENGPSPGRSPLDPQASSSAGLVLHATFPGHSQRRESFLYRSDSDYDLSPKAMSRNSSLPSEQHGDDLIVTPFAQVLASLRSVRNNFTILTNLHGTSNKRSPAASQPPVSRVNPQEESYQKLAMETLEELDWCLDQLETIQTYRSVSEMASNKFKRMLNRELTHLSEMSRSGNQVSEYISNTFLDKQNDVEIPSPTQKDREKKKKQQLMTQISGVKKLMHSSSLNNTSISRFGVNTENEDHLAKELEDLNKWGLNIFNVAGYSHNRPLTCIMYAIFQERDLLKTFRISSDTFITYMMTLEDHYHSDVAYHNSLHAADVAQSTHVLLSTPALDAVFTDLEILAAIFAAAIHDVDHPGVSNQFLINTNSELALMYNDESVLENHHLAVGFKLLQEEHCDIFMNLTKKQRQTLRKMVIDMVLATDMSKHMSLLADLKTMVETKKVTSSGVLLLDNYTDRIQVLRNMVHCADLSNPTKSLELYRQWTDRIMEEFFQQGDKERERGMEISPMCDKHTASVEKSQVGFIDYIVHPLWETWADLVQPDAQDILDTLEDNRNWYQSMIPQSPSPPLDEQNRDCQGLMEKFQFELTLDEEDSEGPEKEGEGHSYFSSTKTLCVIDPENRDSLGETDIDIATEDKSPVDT
In short: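 The readout is membrane depolarisation from a cAMP-sensing CNG channel, detected with a potential dye at ex 535/em 590. Cells were HEK293-derived (endogenous PDE-IV) at 1000 cells/well, titrated up to 22.9 uM final.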

[10] = target: Cytochrome P450 2D6 (Homo sapiens) (UniProt P10635); experiment: qHTS Assay for Inhibitors and Substrates of Cytochrome P450 2D6 (AID 891; active = well fitted inhibition curve with a large enough effect; also: nearly all actives have a fitted effect of over 60% in size; also: potency is read from the fitted curve at half-maximal effect); conditions: recombinant CYP2D6, luciferin-ME EGE luminescence; series mostly up to 11.4 µM
Sequence of Cytochrome P450 2D6 (Homo sapiens) (P10635 whole entry, looked up): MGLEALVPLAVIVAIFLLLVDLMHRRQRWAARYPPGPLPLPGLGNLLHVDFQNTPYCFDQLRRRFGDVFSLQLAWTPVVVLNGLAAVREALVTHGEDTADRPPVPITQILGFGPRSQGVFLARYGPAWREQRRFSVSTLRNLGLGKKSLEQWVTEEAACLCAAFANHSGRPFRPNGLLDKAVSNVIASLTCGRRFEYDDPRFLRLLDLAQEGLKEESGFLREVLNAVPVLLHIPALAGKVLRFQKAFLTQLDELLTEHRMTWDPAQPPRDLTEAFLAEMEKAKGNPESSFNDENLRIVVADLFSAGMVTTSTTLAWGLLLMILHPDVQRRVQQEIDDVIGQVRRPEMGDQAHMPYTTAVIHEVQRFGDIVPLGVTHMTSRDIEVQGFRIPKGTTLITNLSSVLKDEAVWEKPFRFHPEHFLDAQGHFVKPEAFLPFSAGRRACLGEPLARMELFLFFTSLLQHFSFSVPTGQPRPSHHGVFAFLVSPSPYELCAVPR
In short: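 Luminescent read-out of luciferin formed by 5 nM human CYP2D6 demethylating 30 uM Luciferin-ME EGE (Km level) over 60 min at room temperature after NADPH regeneration addition. Data normalized to full inhibition by 1.43 uM quinidine.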

[11] = qHTS Assay for Identification of Small Molecule Agonists for Hypoxia Response Element Signaling Pathway (AID 914; active = well fitted activation curve with a large enough effect in the signal ratio, with a control signal flat, not every such curve was filed as active; the % refers to the signal ratio; also: % of control where 0% means no effect); conditions: ME-180 (cervical carcinoma) HRE-bla reporter, beta-lactamase ratio, CoCl2, 17 h; activation: active compounds read high
In short: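 qHTS titration; ME-180 HRE-bla cells; EC50 CoCl2 co-treatment, 17 h at 37 degrees Celsius; CCF4 dye, ex 405nm, em 460nm and 530nm; %Activity from ratio; AC50.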

[12] = target: Cytochrome P450 2C19 (Homo sapiens) (UniProt P33261); experiment: qHTS Assay for Inhibitors and Substrates of Cytochrome P450 2C19 (AID 899; active = well fitted inhibition curve with a large enough effect; also: nearly all actives have a fitted effect of over 60% in size; also: potency is read from the fitted curve at half-maximal effect); conditions: recombinant CYP2C19, luciferin-H EGE luminescence; series mostly up to 11.4 µM
Sequence of Cytochrome P450 2C19 (Homo sapiens) (P33261 whole entry, looked up): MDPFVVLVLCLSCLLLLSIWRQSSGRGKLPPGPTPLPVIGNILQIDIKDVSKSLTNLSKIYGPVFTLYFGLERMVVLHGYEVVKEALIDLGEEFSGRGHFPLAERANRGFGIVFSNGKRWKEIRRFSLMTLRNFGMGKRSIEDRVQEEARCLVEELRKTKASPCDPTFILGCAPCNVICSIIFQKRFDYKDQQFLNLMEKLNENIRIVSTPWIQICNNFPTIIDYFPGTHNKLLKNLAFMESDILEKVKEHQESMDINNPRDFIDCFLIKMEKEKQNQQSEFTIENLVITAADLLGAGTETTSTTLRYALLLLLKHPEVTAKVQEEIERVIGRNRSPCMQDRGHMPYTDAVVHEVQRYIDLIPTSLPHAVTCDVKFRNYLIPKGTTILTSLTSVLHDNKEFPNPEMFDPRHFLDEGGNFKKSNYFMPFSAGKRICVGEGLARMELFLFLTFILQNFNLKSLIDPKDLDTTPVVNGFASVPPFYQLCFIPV
In short: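 NADPH-dependent conversion of Luciferin-H EGE (10uM, at KM) by 5nM enzyme in 50mM KPO4, 60 min at 37C following 10 min compound preincubation. Stopped with luciferin detection buffer; luminescence read after 20 min.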

SMILES | Potency [1] [µM] | activity change, negative = inhibition [2] [%] | activity change, negative = inhibition [3] | activity change, negative = inhibition [4] [%] | activity, negative = inhibition [5] [%] | Potency [6] [µM] | Potency [7] [µM] | Potency [8] | Potency [9] | Potency [10] | activation [11] [%] | Potency [3] | Potency [12]
Nc1ccc(S(=O)(=O)NCCS(=O)(=O)O)cc1 | > 11.4 | -2.08 | -3.1% [at 2.29 µM] | 6.94 | -3.3 | > 46 | > 9.22 | inactive | inactive | inactive | -1.31 | – | –
Nc1ccc2[nH]cc(CCC(=O)O)c2c1 | > 11.4 | 4.94 | – | 4.67 | 6.65 | > 46 | > 9.22 | inactive | inactive | – | – | inactive | inactive
C/C(=N\NC(=O)c1ccncc1)c1ccc2ccccc2c1O | > 11.4 | 7.91 | – | -7.25 | -3.43 | > 46 | > 9.22 | inactive | inactive | – | – | 3.98 µM (active) | 0.501 µM (active)
O=c1[nH]c(=S)c2[nH]c(=O)n(-c3ccccc3)c2[nH]1 | > 11.4 | 12.1 | – | 15.1 | 8.32 | > 46 | > 9.22 | inactive | inactive | – | – | inactive | inactive
O=C(O)CCSCc1ccccc1 | > 11.4 | 4.81 | – | -0.126 | -0.355 | > 46 | > 9.22 | inactive | inactive | – | – | inactive | inactive
Nc1c(S(N)(=O)=O)cc(S(N)(=O)=O)cc1S(N)(=O)=O | > 11.4 | 2.78 | – | 7.97 | 1.94 | > 46 | > 9.22 | inactive | inactive | – | – | inactive | inactive
Oc1c(Br)cc(Br)cc1CN(Cc1cc(Br)cc(Br)c1O)C1CCCCC1 | > 11.4 | 6.04 | – | 5.11 | -17.9 | > 46 | > 9.22 | inactive | inactive | 0.251 µM (active) | – | 3.16 µM (active) | 0.316 µM (active)
Cc1c(Cl)c(S(N)(=O)=O)cc(S(N)(=O)=O)c1NC(=O)c1ccc(Cl)cc1 | > 11.4 | -4.6 | – | 5.51 | 5.58 | > 46 | > 9.22 | inactive | inactive | inactive | – | inactive | inactive
O=C(O)c1ccc(S(=O)(=O)N=Nc2c(O)[nH]c3ccccc23)cc1 | > 11.4 | -0.32 | – | 4.27 | 21.1 | > 46 | > 9.22 | inactive | inactive | – | – | inactive | inactive
CC(C)(C)c1ccc(O)c(CN(Cc2c(O)ccc3ccccc23)C2CCCCC2)c1 | > 11.4 | -7.92 | – | -10.8 | -13.7 | > 46 | > 9.22 | inactive | inactive | 0.794 µM (active) | 2.73 | 3.98 µM (active) | –
O=C(CC1(O)CCCCC1)OC1CCCC1 | > 11.4 | 8.55 | – | 16.8 | 4.14 | > 46 | > 9.22 | inactive | inactive | – | – | inactive | 1.58 µM (active)
Cc1ccc([C@@]2(C)CC/C(=N/N=C3\CC[C@](C)(c4ccc(C)c(C)c4)c4cc(C)c(C)cc43)c3cc(C)c(C)cc32)cc1C | > 11.4 | 5.94 | – | 7.12 | 4.03 | > 46 | > 9.22 | inactive | inactive | – | – | inactive | inactive
O=C(O)C(Cc1cccs1)C(=O)O | > 11.4 | 7.58 | -2.1% [at 2.29 µM] | 8.62 | 0.541 | > 46 | > 9.22 | inactive | inactive | – | – | – | inactive
CC(CC(=O)O)(CC(=O)O)C(=O)O | > 11.4 | -0.949 | – | 18.4 | 9.05 | > 46 | > 9.22 | inactive | inactive | inactive | – | inactive | inactive
Cn1c([N+](=O)[O-])cnc1CN1CCN(CCO)CC1 | > 11.4 | 11 | 9.2% [at 2.29 µM] | 2.86 | 10.3 | > 46 | > 9.22 | inactive | inactive | – | – | – | inactive
C[C@@H]1O[C@@H](O)[C@@H](O)[C@H](O)[C@H]1O | > 11.4 | -1.53 | – | 13.9 | 6.79 | > 46 | > 9.22 | inactive | inactive | – | – | inactive | inactive
COc1ccc(-c2cc([C@H](O)[C@@H]3CCCCN3)c3ccccc3n2)cc1 | > 11.4 | 27.7 | -11% [at 2.29 µM] | 23.2 | 2.85 | > 46 | > 9.22 | inactive | inactive | 3.16 µM (active) | – | – | 3.98 µM (active)
O=C(N[C@@]1(C(=O)O)C[C@@H]1c1ccccc1)c1ccccc1 | > 11.4 | 7.86 | – | 18.8 | 10.3 | > 46 | > 9.22 | inactive | inactive | – | – | inactive | inactive
CN(C)c1ccc(C(=C2C=CC(=[N+](C)C)C=C2)c2c(O)c(S(=O)(=O)O)cc3cc(S(=O)(=O)O)ccc23)cc1 | > 11.4 | 3.1 | – | -12.3 | 4.39 | > 46 | > 9.22 | inactive | inactive | – | – | 3.98 µM (active) | inactive
O=C(CCN1CCCCC1)N1CCc2c([nH]c3ccccc23)[C@H]1c1cccnc1 | > 11.4 | 4.71 | -19.7% [at 2.29 µM] | -15.8 | -6.32 | > 46 | > 9.22 | inactive | inactive | – | – | – | inactive
O=C1c2ccccc2-c2ccc(NC(=O)[C@H]3CCCC[C@@H]3C(=O)O)cc21 | > 11.4 | 9.83 | – | 13.7 | 1.55 | > 46 | > 9.22 | inactive | inactive | – | -7.45 | 1 µM (active) | –
N=C(c1ccc2ccccc2c1)c1ccccc1Cc1ccccc1 | > 11.4 | 0.881 | – | -18 | -1.68 | > 46 | > 9.22 | inactive | inactive | – | – | 0.501 µM (active) | 3.98 µM (active)
O=C(O)[C@@H]1[C@@H](C(=O)Nc2ncccn2)[C@@H]2C=C[C@@H]1O2 | > 11.4 | -0.979 | -13.2% [at 2.29 µM] | 0.85 | 9.29 | > 46 | > 9.22 | inactive | inactive | – | 18.9 | – | –
CC(=O)CC(=O)Nc1ccc2ccccc2c1 | > 11.4 | 6.48 | – | 11.8 | 6.17 | > 46 | > 9.22 | inactive | inactive | – | – | 2 µM (active) | inactive
CC(C)C(O)(C(C)C)C(C)C | > 11.4 | 7.29 | – | 3.44 | 13.2 | > 46 | > 9.22 | inactive | inactive | – | – | inactive | inactive
C[N+](C)(C)c1nc(N)nc2c1ncn2[C@H]1O[C@@H](CO)[C@@H](O)[C@H]1O | > 11.4 | 6.27 | -4.9% [at 2.29 µM] | 2.16 | -3.17 | > 46 | > 9.22 | inactive | inactive | – | – | – | inactive
CN1CCc2nc(N)nc(-c3nc(N)nc4c3CN(C)CC4)c2C1 | > 11.4 | 1.73 | -3.9% [at 2.29 µM] | 7.63 | 4.69 | > 46 | > 9.22 | inactive | inactive | – | – | – | inactive
N/C(CC(=O)Nc1cc(C(F)(F)F)ccc1Cl)=N\O | > 11.4 | -3.52 | – | 11.5 | -1.63 | > 46 | > 9.22 | inactive | inactive | – | – | 1.58 µM (active) | inactive
O=C1c2ccccc2C(=O)N1CCCSc1ccccc1 | > 11.4 | -13.4 | – | 1.88 | -7.77 | > 46 | > 9.22 | inactive | inactive | – | – | 1 µM (active) | 0.631 µM (active)
